{
  "source": "the supplement of paper PMC9023506",
  "note": "Counter-ions that a name gives are not always drawn.",
  "data": [
    {"tested_on": "Danio rerio larvae (5 dpf)", "test": "optomotor response to blue moving lines, difference vs DMSO (percentage points (treated minus DMSO)); higher = more of the behaviour than the DMSO vehicle control", "settings": "10 µM; exposure time: 3 h pre-incubation + 3 h imaging", "procedure": "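5-dpf wild-type zebrafish larvae were imaged in 96-well plates. They were treated with 190 Tocris FDA-approved drugs at 10 µM (1 µl/ml DMSO) for 3 h before and 3 h during imaging at 28.5 °C, 48 larvae per drug. Automated image analysis gave % time moving and optomotor responses. Values are drug group mean minus DMSO vehicle mean (n=844), in percentage points, for 10 behaviours.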", "values": [
      {"smiles": "Cn1nnc2c(C(N)=O)ncn2c1=O", "note": "[Temozolomide]", "optomotor response to blue moving lines": 3.81},
      {"smiles": "CCCCc1nc(Cl)c(CO)n1Cc1ccc(-c2ccccc2-c2nnn[nH]2)cc1", "note": "[Losartan potassium]", "optomotor response to blue moving lines": -6.92},
      {"smiles": "CN(C)CC/C=C1/c2ccccc2COc2ccc(CC(=O)O)cc21", "note": "[Olopatadine hydrochloride]", "optomotor response to blue moving lines": -0.0571},
      {"smiles": "O=C(O)CCCc1ccccc1", "note": "[Sodium 4-Phenylbutyrate]", "optomotor response to blue moving lines": 3.11},
      {"smiles": "Cc1ccc(NC(=O)c2ccc(CN3CCN(C)CC3)cc2)cc1Nc1nccc(-c2cccnc2)n1", "note": "[Imatinib mesylate]", "optomotor response to blue moving lines": -0.219},
      {"smiles": "CC#C[C@]1(O)CC[C@H]2[C@@H]3CCC4=CC(=O)CCC4=C3[C@@H](c3ccc(N(C)C)cc3)C[C@@]21C", "note": "[Mifepristone]", "optomotor response to blue moving lines": 11},
      {"smiles": "CN1CC2c3ccccc3Oc3ccc(Cl)cc3C2C1", "note": "(stereo not given) [Asenapine maleate]", "optomotor response to blue moving lines": -10},
      {"smiles": "O=C(O)C[C@H](O)C[C@H](O)/C=C/c1c(C2CC2)nc2ccccc2c1-c1ccc(F)cc1", "note": "[Pitavastatin calcium]", "optomotor response to blue moving lines": 11},
      {"smiles": "CC(C)c1ccc2oc3nc(N)c(C(=O)O)cc3c(=O)c2c1", "note": "[Amlexanox]", "optomotor response to blue moving lines": 5.97},
      {"smiles": "CCCc1nc(C(C)(C)O)c(C(=O)O)n1Cc1ccc(-c2ccccc2-c2nnn[nH]2)cc1", "note": "[Olmesartan]", "optomotor response to blue moving lines": 3.07},
      {"smiles": "CC(=O)Nc1ccc(O)cc1", "note": "[Acetaminophen]", "optomotor response to blue moving lines": 5.11},
      {"smiles": "COc1ccc([C@@H]2Sc3ccccc3N(CCN(C)C)C(=O)[C@@H]2OC(C)=O)cc1", "note": "[Diltiazem hydrochloride]", "optomotor response to blue moving lines": -5.83},
      {"smiles": "Cc1ccsc1C(=CCCN1CCC[C@@H](C(=O)O)C1)c1sccc1C", "note": "[Tiagabine hydrochloride]", "optomotor response to blue moving lines": 24.1},
      {"smiles": "CC(C)Nc1cccnc1N1CCN(C(=O)c2cc3cc(NS(C)(=O)=O)ccc3[nH]2)CC1", "note": "[Delavirdine mesylate]", "optomotor response to blue moving lines": -0.42},
      {"smiles": "NC(=O)OCC(COC(N)=O)c1ccccc1", "note": "[Felbamate]", "optomotor response to blue moving lines": -1.4},
      {"smiles": "COc1ccc(Cl)cc1C(=O)NCCc1ccc(S(=O)(=O)NC(=O)NC2CCCCC2)cc1", "note": "[Glibenclamide]", "optomotor response to blue moving lines": 1.29},
      {"smiles": "CC1=Nc2ccc(Cl)cc2S(=O)(=O)N1", "note": "[Diazoxide]", "optomotor response to blue moving lines": 0.0367},
      {"smiles": "CC[C@H]1OC(=O)[C@H](C)[C@@H](O[C@H]2C[C@@](C)(OC)[C@@H](O)[C@H](C)O2)[C@H](C)[C@@H](O[C@@H]2O[C@H](C)C[C@H](N(C)C)[C@H]2O)[C@](C)(O)C[C@@H](C)CN(C)[C@H](C)[C@@H](O)[C@]1(C)O", "note": "[Azithromycin]", "optomotor response to blue moving lines": -9.61},
      {"smiles": "COc1cc(Nc2c(C#N)cnc3cc(OCCCN4CCN(C)CC4)c(OC)cc23)c(Cl)cc1Cl", "note": "[Bosutinib]", "optomotor response to blue moving lines": -9.89},
      {"smiles": "OCCN(CCO)c1nc(N2CCCCC2)c2nc(N(CCO)CCO)nc(N3CCCCC3)c2n1", "note": "[Dipyridamole]", "optomotor response to blue moving lines": -5.39},
      {"smiles": "CC(=O)S[C@@H]1CC2=CC(=O)CC[C@]2(C)[C@H]2CC[C@@]3(C)[C@@H](CC[C@@]34CCC(=O)O4)[C@H]12", "note": "[Spironolactone]", "optomotor response to blue moving lines": 1.86},
      {"smiles": "CC[C@H](C)C(=O)O[C@H]1C[C@@H](C)C=C2C=C[C@H](C)[C@H](CC[C@@H]3C[C@@H](O)CC(=O)O3)[C@H]21", "note": "[Lovastatin]", "optomotor response to blue moving lines": 8.37},
      {"smiles": "OC(c1cc(C(F)(F)F)nc2c(C(F)(F)F)cccc12)C1CCCCN1", "note": "(stereo not given) [Mefloquine hydrochloride]", "optomotor response to blue moving lines": 10.8},
      {"smiles": "CCCc1nn(C)c2c(=O)[nH]c(-c3cc(S(=O)(=O)N4CCN(C)CC4)ccc3OCC)nc12", "note": "[Sildenafil citrate]", "optomotor response to blue moving lines": 8.78},
      {"smiles": "CCCCCOC(=O)Nc1nc(=O)n([C@@H]2O[C@H](C)[C@@H](O)[C@H]2O)cc1F", "note": "[Capecitabine]", "optomotor response to blue moving lines": 16.5},
      {"smiles": "CC(C)(C)NC(=O)[C@@H]1C[C@@H]2CCCC[C@@H]2CN1C[C@@H](O)[C@H](Cc1ccccc1)NC(=O)[C@H](CC(N)=O)NC(=O)c1ccc2ccccc2n1", "note": "[Saquinavir mesylate]", "optomotor response to blue moving lines": -2.78},
      {"smiles": "CC(C)(C#N)c1cc(Cn2cncn2)cc(C(C)(C)C#N)c1", "note": "[Anastrozole]", "optomotor response to blue moving lines": -5.16},
      {"smiles": "Brc1c(NC2=NCCN2)ccc2nccnc12", "optomotor response to blue moving lines": 7.07},
      {"smiles": "Nc1cccc2c1CN(C1CCC(=O)NC1=O)C2=O", "note": "(stereo not given) [Lenalidomide]", "optomotor response to blue moving lines": 3.02},
      {"smiles": "CCOC(=O)N1CCC(=C2c3ccc(Cl)cc3CCc3cccnc32)CC1", "note": "[Loratidine]", "optomotor response to blue moving lines": 6.09},
      {"smiles": "CCCN(CCC)S(=O)(=O)c1ccc(C(=O)O)cc1", "note": "[Probenecid]", "optomotor response to blue moving lines": 2.07},
      {"smiles": "CCc1nc(N)nc(N)c1-c1ccc(Cl)cc1", "note": "[Pyrimethamine]", "optomotor response to blue moving lines": 15.9},
      {"smiles": "CC/C(=C(\\c1ccccc1)c1ccc(OCCN(C)C)cc1)c1ccccc1", "note": "[Tamoxifen citrate]", "optomotor response to blue moving lines": -14.3},
      {"smiles": "CCCCNc1cc(C(=O)O)cc(S(N)(=O)=O)c1Oc1ccccc1", "note": "[Bumetanide]", "optomotor response to blue moving lines": 3.8},
      {"smiles": "C[C@@H]1C[C@H]2[C@@H]3CCC4=CC(=O)C=C[C@]4(C)[C@@]3(F)[C@@H](O)C[C@]2(C)[C@@]1(O)C(=O)CO", "note": "[Dexamethasone]", "optomotor response to blue moving lines": 2.76},
      {"smiles": "COc1cc2nc(N3CCN(C(=O)C4COc5ccccc5O4)CC3)nc(N)c2cc1OC", "note": "(stereo not given) [Doxazosin mesylate]", "optomotor response to blue moving lines": -6.52},
      {"smiles": "C/C(O)=C(\\C#N)C(=O)Nc1ccc(C(F)(F)F)cc1", "note": "[Teriflunomide]", "optomotor response to blue moving lines": -8.25},
      {"smiles": "CCc1ccc(CCOc2ccc(CC3SC(=O)NC3=O)cc2)nc1", "note": "(stereo not given) [Pioglitazone hydrochloride]", "optomotor response to blue moving lines": -1.78},
      {"smiles": "COCCc1ccc(OCC(O)CNC(C)C)cc1", "note": "(stereo not given) [Metoprolol tartrate]", "optomotor response to blue moving lines": 10.9},
      {"smiles": "CC(=O)O[C@H]1C(=O)[C@@]2(C)[C@H]([C@H](OC(=O)c3ccccc3)[C@]3(O)C[C@H](OC(=O)[C@H](O)[C@@H](NC(=O)c4ccccc4)c4ccccc4)C(C)=C1C3(C)C)[C@]1(OC(C)=O)CO[C@@H]1C[C@@H]2O", "note": "[Taxol]", "optomotor response to blue moving lines": -0.599}
    ]}
  ]
}
